From PubChem BioAssay (NCATS)
Calls of active or inactive are those of the source. The call rests on the fitted dose curve; in most records, active means well fitted inhibition curve with a large enough effect; inconclusive means small, poorly fitted or top-dose-only effect; inactive means no such curve, though single readings can be large or run the other way.

assay: qHTS assay for measurement of the activity of small molecule inhibitors on Zika virus induced Caspase-3 activity in human astrocytoma cells (AID 1224859); conditions: SNB-19 ZIKV-induced caspase-3/7, luminescence, 6 h; series mostly up to 45.7 µM; activity change, negative = inhibition: at the top concentration;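 on activity change, negative = inhibition: plate controls were ZIKV-infected untreated cells for no effect and uninfected cells for full effect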
Description: National Center for Advancing Translational Sciences [NCATS]
Johns Hopkins University School of Medicine
Increase in the Caspase-3 activity indicates an activation of apoptosis cell death pathway caused by Zika virus infection in certain types of neuronal cells including human neural progenitor cells (hNPCs), astrocytes, and astrocytoma cell line (SNB-19). This cell-based caspase-3 activity assay measures the increased caspase-3 activity in the astrocytoma cell line (SNB-19) after a 6-hour Zika virus infection with a luminescence readout. A decrease in the luminescence signal in this assay by small molecule treatment indicates an inhibitory effect of that small molecule on the Zika virus induced caspase-3 activity that may correlate with its effect on reduction of Zika virus caused cell death.
The medium for SNB-19 cells is composed of RPMI 1640 (ATCC, Cat.# 30-2001), 10% fetal bovine serum (FBS) (GE healthcare Life Sciences, Cat.# SH30071.03), and 1% Pen/Strep (Gibco, Cat.# 15140-122). A Caspase-Glo 3/7 assay kit (catalog number G8092; Promega, Madison, WI) was used to detect caspase-3 activity induced by Zika virus infection in human cells. The reagent mixture was reconstituted as described in the protocol from the manufacturer. Polystyrene tissue culture treated and PDL coated white plates were obtained from Greiner Bio-One (Monroe, NC). Cells were seeded in 384- or 1536-well assay plates and cultured at 37 C with 5% CO2 for 16 to 20 hours. The typical cell seeding density in the 1536-well plate assay is 250 cells/well in 3ul medium for SNB-19 cells in tissue culture treated plates. Compounds were added to cells and incubated for one hour before addition of ZIKV solution to cells (2 FFU/cell). After incubation at 37 C with 5% CO2 for 6 hours, the reagent mixture of Caspase-Glo 3/7 assay kit was added to each well, followed by incubation at room temperature for 30 minutes. The luminescence intensity of the assay plates was measured using a ViewLux plate reader (PerkinElmer). Data were normalized by using the cell-containing wells without ZIKV as a negative control (0% induction of caspase 3/7 activity) and wells containing ZIKV infected cells (Caspase-3 activity induced) as a positive control (100% induction of caspase 3 activity). The percentage inhibitions of the increased Caspase-3 activity by small molecule inhibitors were then calculated.
Potency means the concentration at half of the fitted maximal effect.

Row | Structure (SMILES) | activity change, negative = inhibition | Potency
1 | NCCCCC(=O)O | -1.25% (inactive) | –
2 | NC(=S)NCCC[C@H](N)C(=O)O | 9.94% (inactive) | –
3 | COc1cc2c(CCNC(C)=O)c[nH]c2cc1Cl | 5.05% (inactive) | –
4 | O=C(/C=C/c1ccc(O)cc1)c1ccc(O)cc1O | – | 1260 nM (active)
5 | C=CC(C)=C[C@@]1(C)SC(=O)C(C)=C1O | 2.27% (inactive) | –
6 | CCN(CC)c1ncnc2c1ncn2[C@@H]1O[C@H](COP(=O)(O)OP(=O)(O)C(Br)(Br)P(=O)(O)O)[C@@H](O)[C@H]1O | -3.45% (inactive) | –
7 | C[C@@H](NC(=O)/C(C#N)=C/c1ccc(O)c(O)c1)c1ccccc1 | 0.794% (inactive) | –
8 | CN(C)c1nc(N)c(C(=O)N=C(N)N)nc1Cl | 14.9% (inactive) | –
9 | O=C(c1cc(O)c(O)c([N+](=O)[O-])c1)c1ccccc1F | -11.5% (inactive) | –
10 | CCCC(=O)OC[C@@H](OC(=O)CCC)[C@@H](OC(=O)CCC)[C@H](Cn1c2nc(=O)[nH]c(=O)c-2nc2cc(C)c(C)cc21)OC(=O)CCC | -5.41% (inactive) | –
11 | O=S(=O)(c1cccc2c(I)cccc12)N1CCCNCC1 | -23.4% (inactive) | –
12 | NCCCCCCCCCCN | -19.3% (inactive) | –
13 | CCCCCCCCc1ccc(-c2ccc(C(=O)O)cc2)cc1 | -3.17% (inactive) | –
14 | c1ccc2sc(SN3CCOCC3)nc2c1 | -9.27% (inactive) | –
15 | CCCCCCCCCCCCCCCCCC(=O)NCC(COP(=O)([O-])OCC[N+](C)(C)C)OCC (stereo not given) | 68.5% (inactive) | –
16 | O=C1C(SCCO)=C(SCCO)C(=O)c2ccccc21 | -7.4% (inactive) | –
17 | CC(C)OC(=O)c1cc(C(=O)OC(C)C)cc([N+](=O)[O-])c1 | -3.07% [at 92.8 µM] (inactive) | –
18 | COc1cc(NC(C)CCCN)c2ncccc2c1 (stereo not given) | -25.8% (inactive) | –
19 | CC(=O)c1ccc(OCC(=O)N2CCCCC2)cc1 | -25.8% (inactive) | –
20 | C=CCCCCCCCCC(=O)O | -1.44% (inactive) | –

Row | Structure (SMILES) | activity change, negative = inhibition | Potency
21 | N=c1ccn2c(n1)O[C@H]1[C@H](O)[C@@H](CO)O[C@H]12 | -8.25% (inactive) | –
22 | Nc1nc(Nc2ccccc2)nc2c1ncn2[C@@H]1O[C@H](CO)[C@@H](O)[C@H]1O | 5.65% (inactive) | –
23 | CO[C@@]1(NC(=O)Cc2cccs2)C(=O)N2C(C(=O)O)=C(COC(N)=O)CS[C@@H]21 | 2.23% (inactive) | –
24 | C=CC(N)CCC(=O)O (stereo not given) | 21.2% (inactive) | –
25 | Cc1cc(NC2CCCCC2)nc(-n2nc(C)cc2C)n1 | 16.1% (inactive) | –
26 | CC(N)C(=O)OC(C)(C)Cc1ccc(Cl)cc1 (stereo not given) | – | inactive
27 | CC1OC1P(=O)(O)O (stereo not given) | -1.18% (inactive) | –
28 | CCCCC1C(=O)N(c2ccccc2)N(c2ccc(O)cc2)C1=O (stereo not given) | 23% (inactive) | –
29 | O=C(O)c1cc(=O)c2c(Cl)cc(Cl)cc2[nH]1 | -4.55% (inactive) | –
30 | CC(=O)SCC[N+](C)(C)C | -9.14% (inactive) | –
31 | N#C/C(=C\c1ccc(-c2cc(Cl)ccc2Cl)o1)C(=O)Nc1cccc2ncccc12 | 0.117% (inactive) | –
32 | O=c1[nH]c2cc(Cl)c(Cl)cc2[nH]c1=O | 5.49% (inactive) | –
33 | C[N+](C)(CCCCCC[N+](C)(C)CCCN1C(=O)c2cccc3cccc(c23)C1=O)CCCN1C(=O)c2cccc3cccc(c23)C1=O | 0.648% (inactive) | –
34 | O=C(O)/C=C/C(O)c1ccc(Cl)cc1 (stereo not given) | 1.62% (inactive) | –
35 | CSc1nc(N)c2ncn([C@@H]3O[C@H](COP(=O)(O)OP(=O)(O)OP(=O)(O)O)[C@@H](O)[C@H]3O)c2n1 | 13.2% (inactive) | –
36 | CNCC[C@H](Oc1ccc(C(F)(F)F)cc1)c1ccccc1 | 1.17% (inactive) | –
37 | COc1cc(SC)ccc1C(=O)N1CCC(Cc2ccccc2)CC1 | -19.4% (inactive) | –
38 | O=C(O)c1cc(=O)c2ccccc2[nH]1 | 3.7% (inactive) | –
39 | CN(C)CCn1nnnc1SCC1=C(C(=O)O)N2C(=O)[C@@H](NC(=O)Cc3csc(N)n3)[C@H]2SC1 | -14.2% (inactive) | –
40 | CC(C)Cc1ccc([C@H](C)C(=O)O)cc1 | -32.2% (inactive) | –
